Assay [1] can be described thus: E. coli DRC41 culture turbidity changes, primary screen, E. coli filamentation inducer project, strain DRC41, OD650, 48 h (AID 1152).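 Also: E. coli MC1000 strain DRC41 lacking acrAB efflux pump and sulA.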 To be noted: E. coli DRC41 (acrAB sulA), higher = more signal, called active from +8 up or from −8 down.
Assay [2] can be described thus: small-molecule binders of probe aLefty1, primary screen, biochemical, small-molecule microarray, 635/667 nm fluorescence (AID 1153).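 Also: score merges spot fluorescence with signal-to-noise ratio from the scanned slide images.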 To be noted: higher = more signal.
Assay [3] can be described thus: PSAC antagonists in infected red cells, primary screen, cell-based, P. falciparum Indochina, OD700, 1 h (AID 1154). To be noted: P. falciparum Indochina infected RBC osmotic lysis, higher = more signal, called active from +8 up or from −8 down.
Assay [4] is described as follows: PSAC antagonists in infected red cells, primary screen, cell-based, P. falciparum Indochina, OD700, 2 h (AID 1155).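 Also: lysis reports solute entry through the parasite surface anion channel PSAC; channel blockers reduce lysis of infected cells.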 To be noted: P. falciparum Indochina infected erythrocytes, osmotic lysis OD700; higher = more signal, called active from +8 up or from −8 down.
A short description of assay [5]: osmotic lysis modulators in infected erythrocytes, primary screen, PSAC antagonist project, cell-based, P. falciparum Indochina, OD700, 3 h (AID 1156). The note with it: higher = more signal, called active from +8 up or from −8 down.
Assay [6] in a line: PSAC antagonists in infected red cells, primary screen, cell-based, P. falciparum Indochina, OD700, 18 h (AID 1157). The note with it: P. falciparum Indochina infected erythrocytes, osmotic lysis OD700, 18 h; higher = more signal, called active from +8 up or from −8 down.
Assay [7] in a line: modulators of S6 phosphorylation in cells, primary screen, cell-based, A549, cytoblot, luminescence, serum-stimulated (AID 1158).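 Also: serum-stimulated A549 lung adenocarcinoma cells; signal is phosphorylated S6 detected by cytoblot immunostaining with HRP secondary.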 To be noted: A549 phospho-S6 cytoblot, 5 h, higher = more signal.
Assay [8] concerns the target NADPH oxidase 2 (Homo sapiens) (UniProt P04839). The assay can be described thus: NOX2-dependent H2O2 signal modulators, primary screen, NOX inhibitor project, cell-based, HEK293-NOX2, PMA-stimulated, Amplex Red fluorescence (AID 1159). Also: test concentration not given here. To be noted: 45 min, higher = more signal, called active from +8 up or from −8 down.
Assay [9] has as its target NADPH oxidase 4 (Homo sapiens) (UniProt Q9NPH5). Description: NOX4-dependent H2O2 signal modulators, primary screen, NOX inhibitor project, cell-based, HEK293-NOX4, tetracycline-induced, Amplex Red fluorescence (AID 1160). The note with it: 45 min, higher = more signal, called active from +8 up or from −8 down.
Assay [10] addresses NADPH oxidase 5 (Homo sapiens) (UniProt Q96PH1). Description: NOX5-dependent H2O2 signal modulators, primary screen, NOX inhibitor project, cell-based, HEK293-NOX5, Amplex Red fluorescence (AID 1161). To be noted: HEK293-NOX5, ionomycin, 45 min, higher = more signal.

Calls of active or inactive are those of the source.

Sequence of NADPH oxidase 4 (Homo sapiens) (Q9NPH5 whole entry, looked up): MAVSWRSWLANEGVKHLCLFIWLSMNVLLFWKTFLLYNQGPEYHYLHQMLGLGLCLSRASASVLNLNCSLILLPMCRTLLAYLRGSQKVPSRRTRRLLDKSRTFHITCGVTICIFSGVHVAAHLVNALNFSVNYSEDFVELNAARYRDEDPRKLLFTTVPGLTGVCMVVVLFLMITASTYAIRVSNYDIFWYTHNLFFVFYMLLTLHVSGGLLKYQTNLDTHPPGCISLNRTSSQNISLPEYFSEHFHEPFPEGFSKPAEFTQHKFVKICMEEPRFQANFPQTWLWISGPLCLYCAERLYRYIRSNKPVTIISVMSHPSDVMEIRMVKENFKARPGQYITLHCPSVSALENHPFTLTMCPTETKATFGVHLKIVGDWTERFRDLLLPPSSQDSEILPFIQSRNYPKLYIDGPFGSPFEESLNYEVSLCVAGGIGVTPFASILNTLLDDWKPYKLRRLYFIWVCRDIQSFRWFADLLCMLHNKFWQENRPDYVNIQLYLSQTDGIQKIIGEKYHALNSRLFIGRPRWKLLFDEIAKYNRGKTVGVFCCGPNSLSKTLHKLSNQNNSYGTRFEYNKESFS
Sequence of NADPH oxidase 2 (Homo sapiens) (P04839 whole entry, looked up): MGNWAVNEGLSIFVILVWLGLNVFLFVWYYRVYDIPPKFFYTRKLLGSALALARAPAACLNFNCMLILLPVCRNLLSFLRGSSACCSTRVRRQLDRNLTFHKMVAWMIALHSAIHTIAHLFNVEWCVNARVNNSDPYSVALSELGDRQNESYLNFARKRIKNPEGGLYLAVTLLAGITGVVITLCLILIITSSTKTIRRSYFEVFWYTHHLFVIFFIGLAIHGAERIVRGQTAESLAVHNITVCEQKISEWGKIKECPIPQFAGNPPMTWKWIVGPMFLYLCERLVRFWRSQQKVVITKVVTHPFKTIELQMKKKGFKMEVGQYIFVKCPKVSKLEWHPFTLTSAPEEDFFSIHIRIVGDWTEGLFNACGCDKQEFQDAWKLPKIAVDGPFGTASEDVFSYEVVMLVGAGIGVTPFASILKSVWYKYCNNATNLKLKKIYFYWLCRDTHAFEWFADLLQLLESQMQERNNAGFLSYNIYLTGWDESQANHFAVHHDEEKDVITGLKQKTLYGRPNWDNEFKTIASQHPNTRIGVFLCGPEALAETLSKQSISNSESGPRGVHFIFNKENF
Sequence of NADPH oxidase 5 (Homo sapiens) (Q96PH1 whole entry, looked up): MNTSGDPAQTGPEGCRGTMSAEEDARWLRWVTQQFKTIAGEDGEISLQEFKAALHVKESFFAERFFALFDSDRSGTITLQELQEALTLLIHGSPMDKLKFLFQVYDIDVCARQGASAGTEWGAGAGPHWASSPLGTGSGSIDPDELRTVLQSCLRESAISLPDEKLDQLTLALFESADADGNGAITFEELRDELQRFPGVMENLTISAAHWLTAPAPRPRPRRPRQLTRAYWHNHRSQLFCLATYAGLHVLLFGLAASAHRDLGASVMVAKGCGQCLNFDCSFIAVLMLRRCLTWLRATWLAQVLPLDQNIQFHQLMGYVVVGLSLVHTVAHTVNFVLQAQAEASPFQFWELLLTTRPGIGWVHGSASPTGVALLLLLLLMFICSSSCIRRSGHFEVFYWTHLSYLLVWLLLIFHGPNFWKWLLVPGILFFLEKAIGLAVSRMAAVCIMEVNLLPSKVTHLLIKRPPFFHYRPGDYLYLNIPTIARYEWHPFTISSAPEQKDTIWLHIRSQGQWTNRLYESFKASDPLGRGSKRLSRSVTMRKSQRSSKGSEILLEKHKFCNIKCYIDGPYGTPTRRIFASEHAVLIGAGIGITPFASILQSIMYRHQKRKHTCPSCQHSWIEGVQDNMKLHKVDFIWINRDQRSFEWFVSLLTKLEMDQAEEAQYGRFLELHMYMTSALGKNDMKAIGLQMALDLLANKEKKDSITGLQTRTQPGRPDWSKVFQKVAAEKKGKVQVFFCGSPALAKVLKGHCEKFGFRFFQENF

For the molecule `O=C1OCCC/C=C\[C@H]2OC34C=CCN(c5ccc6ccccc6c5)C(=O)[C@H]3N(CCCCCO)C(=O)[C@@H]4C12` (stereo not given in full), the z-score in assay [1] was -0.829 (inactive); in [3], 0.29 (inactive); in assay [4] it was -0.0458 (inactive); in [5] it was -0.455 (inactive); in assay [6], -0.181 (inactive); in [7], -0.839. The figures for the z-score in assay [8], in assay [9] and in [10] were 0.814 (inactive), -0.15 (inactive) and 1.58, respectively. The composite z-score in assay [2] was -0.147.
As for `CC(=CC1CCCCC1)[C@@H](NC(=O)c1cccnc1)c1ccc(-c2ccccc2)cc1`, the z-score is -2.67 (inactive) in [1]; 1.85 (inactive) in [3]; 0.943 (inactive) in assay [4]; -0.0465 (inactive) in assay [5]; 0.348 (inactive) in assay [6]; -0.849 in assay [7]. Besides, the results for the z-score in assay [8], in [9] and in assay [10] were -1.27 (inactive), -2.55 (inactive) and -0.0302, respectively. Moreover, the composite z-score in [2] turned out to be 0.188.
As to `COC(=O)[C@]1(CCC(=O)OC(C)(C)C)N=C(c2ccc(OCCCO)cc2)O[C@@H]1c1ccccc1`, the z-score in [1] was 0.687 (inactive); in [3] it was 27.7 (active); in [4], 27.2 (active); in [5], 0.0027 (inactive); in assay [6] it was 5.02 (inactive); in [7], -0.406. For the same molecule, the z-score in assay [8] was -1.93 (inactive); in [9], 0.178 (inactive); in assay [10], -1.16. In addition, the composite z-score in [2] is 0.765.
Regarding `COc1ccccc1CN1C(=O)c2ccccc2[C@@H](C(=O)NCc2ccccc2)[C@@H]1c1ccc(CO)cc1`, the z-score in [1] was -0.0367 (inactive); in assay [3] it was 1.8 (inactive); in assay [4], 0.566 (inactive); in [5] it was 0.708 (inactive); in [6], 0.205 (inactive); in assay [7], 0.161. Further, the z-score in assay [8] was -1.11 (inactive); in assay [9], 0.148 (inactive); in [10], -0.707. In assay [2], this molecule displayed a composite z-score of 0.148.
With `C=CCC(OC(C)=O)[C@@H]1[C@@H](N(Cc2cc3ccccc3o2)C(=O)Cc2ccc(OC)cc2)c2cc(OCCCO)ccc2N1C(=O)c1ccc2ccccc2c1` (stereo not given in full), the z-score in [1] was -0.829 (inactive); in assay [3], 2.31 (inactive); in assay [4] it was -0.0382 (inactive); in assay [5], 1.17 (inactive); in [6], -0.0343 (inactive); in assay [7], 0.559. Also, the z-score in assay [8] was -1.16 (inactive); in [9], -1.26 (inactive); in assay [10] it was 1.14. In assay [2], this molecule showed a composite z-score of -0.0252.
For the molecule `O=C1C2C=CC(C(O)c3c(F)cccc3Cl)N(Nc3ccccc3F)C2C(=O)N1c1ccccc1` (stereo not given), the z-score in assay [1] is -0.775 (inactive); in [3], 6.75 (inactive); in assay [4], 1.57 (inactive); in assay [5], 0.303 (inactive); in assay [6] it was 1.1 (inactive); in assay [7] it was -0.514. The z-score was -1.43 (inactive) in assay [8], -4.43 (inactive) in assay [9] and -2.84 in assay [10]. The composite z-score in [2] was 0.19.
In the case of `O=C(O)[C@@]1(CCS(=O)(=O)c2ccccc2)N=C(c2ccc(OCCCO)cc2)O[C@H]1c1ccccc1`, the z-score in assay [1] was 0.183 (inactive); in assay [3], 22.6 (active); in assay [4] it was 4.96 (inactive); in [5], 0.178 (inactive); in [6], 0.789 (inactive); in [7], -0.238. The z-score is -0.333 (inactive) in [8], 1.66 (inactive) in [9] and 1.26 in assay [10]. For the same molecule, the composite z-score in assay [2] came out at 0.0458.
For the molecule `Cc1ccc(S(=O)(=O)N2C[C@@H](C(=O)O)[C@H](Sc3ccccc3)C[C@H]2c2ccccc2)cc1`, the z-score in assay [1] is -1.37 (inactive); in assay [3], 1.7 (inactive); in [4] it was 0.932 (inactive); in assay [5], 0.369 (inactive); in assay [6], 0.806 (inactive); in assay [7], -0.33. The values for the z-score in assay [8], in assay [9] and in assay [10] were 1.63 (inactive), 0.111 (inactive) and 1.73, respectively. The same molecule came in with a composite z-score in [2] of 0.409.
For `CCCC(=O)N(CCc1c[nH]c2ccccc12)[C@@H]1CC(C(=O)NCCO)=C[C@H](Oc2c(I)cc(CO)cc2OC)[C@H]1O`, the z-score in assay [1] is 1.57 (inactive); in assay [3], 13.2 (active); in [4], 1.47 (inactive); in [5], 2.04 (inactive); in assay [6], 0.501 (inactive); in [7], 0.968. In addition, the z-score was -0.674 (inactive) in [8], 1.07 (inactive) in [9] and 1.16 in assay [10]. In addition, in assay [2], the composite z-score was -0.275.
`COc1cc(CO)cc(I)c1O[C@H]1C=C(C(=O)NCCO)C[C@@H](N(C(=O)c2cc3ccccc3oc2=O)C2CCCCCC2)[C@@H]1O`: the z-score in assay [1] is 1.07 (inactive); in [3], 4.63 (inactive); in [4], -0.78 (inactive); in assay [5] it was 1.19 (inactive); in [6], -1.9 (inactive); in [7], 1.95. The results for the z-score in [8], in assay [9] and in [10] were 0.202 (inactive), 0.881 (inactive) and 1.2, respectively. This molecule also displayed a composite z-score in assay [2] of -0.0646.
As for `CC(C)Cc1ccc(CN2CC[C@@H](N)C2)cc1`, the z-score in assay [1] was -3.85 (inactive); in assay [3], 0.483 (inactive); in [4], 0.933 (inactive); in assay [5] it was -0.285 (inactive); in assay [6], 0.525 (inactive); in assay [7], 0.412. Further, the z-score in assay [8] was -0.0323 (inactive); in assay [9], -0.535 (inactive); in [10], -1.29. The composite z-score in [2] was -0.0969.
Turning to `CN(C)CCCCNC(=O)[C@@H]1C[C@@H]2C(=O)N[C@@H](CCCCN)C(=O)N2[C@@H]1c1ccc(O)cc1`, the z-score was 0.928 (inactive) in assay [1]; 1.93 (inactive) in assay [3]; 1.43 (inactive) in assay [4]; -0.079 (inactive) in [5]; 1.16 (inactive) in [6]; 0.297 in [7]. Also, the z-score was 1.42 (inactive) in assay [8], 1.28 (inactive) in [9] and 0.81 in assay [10]. Further, in assay [2], the composite z-score is 0.129.
In the case of `COC(=O)[C@@]1(Cc2ccc(OC)cc2)[C@H]2c3cc(C(=O)N4CCCC4)n(CCCNc4ncc(C(F)(F)F)cc4Cl)c3C[C@H]2CN1C(=O)c1ccccc1`, the z-score in [1] was -1.46 (inactive); in [3], 10.1 (active); in assay [4], 1.37 (inactive); in [5] it was 2.15 (inactive); in assay [6] it was 1.13 (inactive); in assay [7] it was -0.0195. Further, the z-score in assay [8] is 0.128 (inactive); in assay [9] it was 0.577 (inactive); in assay [10], 1.65. In addition, the composite z-score in assay [2] is 0.982.
`NC(=O)[C@@H]1[C@H]2C(=O)O[C@H](c3ccccc3)[C@H](c3ccccc3)N2[C@H](c2ccc(O)cc2)[C@@]12C(=O)Nc1ccc(C#CC3=CCCCC3)cc12`: the z-score in [1] is -1.1 (inactive); in assay [3], 1.78 (inactive); in assay [4], 1.07 (inactive); in assay [5], -0.491 (inactive); in assay [6] it was 1.27 (inactive); in assay [7] it was -0.7. The z-score is 0.615 (inactive) in [8], 0.196 (inactive) in [9] and -0.325 in assay [10]. In assay [2], this molecule had a composite z-score of 1.47.
As to `COCCOC(=O)N1C(=O)[C@@]2(c3cc(C#CC4(O)CCCCCC4)ccc31)[C@H](C(=O)Nc1nc3ccccc3s1)[C@H]1C(=O)O[C@H](c3ccccc3)[C@H](c3ccccc3)N1[C@@H]2c1ccc(OCCO)cc1`, the z-score is 0.197 (inactive) in assay [1]; 2.97 (inactive) in assay [3]; 2.39 (inactive) in assay [4]; 1.73 (inactive) in [5]; 2.27 (inactive) in assay [6]; 0.481 in [7]. Moreover, the z-score in assay [8] is 0.566 (inactive); in [9] it was -0.595 (inactive); in assay [10], 0.0214. Also, the composite z-score in assay [2] came out at 0.411.

The values above are taken from PubChem BioAssay.
